# Results reported in PubChem BioAssay AID463173 (ICCB-Longwood Screening Facility, Harvard Medical School, 2010).
# Among all 52,000 compounds or so, about 1,700 (3.3%) were called active. For the sample, actives were picked, then their nearest neighbours and some compounds at random. A number with no mark means an inactive call. Rule as the data show it: active = survival mostly below about 52% (no sharp cut-off); inactive = mostly above about 56%.
# System: Wild type
# Assay: growth inhibition of S. aureus wild type versus tarO mutant, primary screen, teichoic acid synthesis inhibitors, RN4220, OD600 (AID 463173)
# Settings: S. aureus RN4220 wild type/DeltatarO growth, OD600, 18 h, stronger effect = lower value, screened at 18.75 µg/mL (by protocol)
row,Structure (SMILES),survival
1,CCOc1ccc(NC(=O)CSc2nnc3c(C)cc4ccccc4n23)cc1,132%
2,CCCn1cc(S(=O)(=O)c2ccc(OC)cc2)c(=O)c2cc(F)c(N3CCCC(C)C3)cc21 (stereo not drawn),71%
3,COc1cccc(-c2cn3ncsc3n2)c1,80%
4,COCCCNC(=O)CCn1c(=O)c2ccccc2n(CC(=O)Nc2c(C)cc(C)cc2C)c1=O,84%
5,O=C(Nc1cccc(OCc2cc(=O)n3ccccc3n2)c1)Nc1cccc(C(F)(F)F)c1,-6% (active)
6,Cc1c(Cl)cccc1NC(=O)c1ccc2snnc2c1,106%
7,CCCCCOc1ccccc1CN1C(=O)C(=O)c2cc(C)ccc21,105%
8,CCCNC(=O)Cn1nc(-c2ccc(C)cc2)c2cnc3ccc(CC)cc3c21,10% (active)
9,COc1ccc(-c2nc3ccccc3s2)cc1NC(=O)COc1cccc(C)c1,39%
10,Cc1c(NC(=O)C(C)(C)Oc2ccc(Cl)cc2)cccc1-c1nc2ncccc2o1,-3% (active)
11,COc1ccc(-c2c3c(=O)n(C)c(=O)n(C)c3c3n2-c2ccccc2NC3c2ccco2)cc1 (stereo not drawn),57%
12,CC(=O)Nc1ccc(NC(=O)c2cc3sccc3n2Cc2ccc(Cl)cc2)cc1,91%
13,COc1ccc(C(=O)CC2(O)C(=O)N(CCc3ccccc3)c3ccc(Br)cc32)cc1OC (stereo not drawn),65%
14,CN(C)c1ccc(C(CNS(=O)(=O)c2ccc(Br)cc2)N2CCCC2)cc1 (stereo not drawn),68%
15,COc1cccc(CCNC(=O)c2cnc3sc(N4CCCCCC4)nn3c2=O)c1,80%
16,CCCCN(C(=O)c1cccs1)c1nnc(-c2cc(OC)cc(OC)c2)s1,116%
17,Cc1ccc(Sc2c(C)nn(C(C)(C)C)c2OC(=O)CC(C)C)cc1,-8% (active)
18,COc1cccc(Nc2sc(C(=O)c3ccc(F)cc3)c(N)c2C(=O)NCc2ccc(Cl)cc2)c1,0% (active)
19,Cc1ccc2oc3c(c(=O)c2c1)C(c1ccccc1F)N(CCCN1CCOCC1)C3=O (stereo not drawn),71%
20,Oc1c(C(c2ccccc2)N2CCC3(CC2)OCCO3)sc2nc(-c3ccco3)nn12 (stereo not drawn),73%
21,COc1ccc(CNC(=O)C2CCCCN2S(=O)(=O)c2ccc(F)cc2)cc1 (stereo not drawn),87%

row,Structure (SMILES),survival
1,Cc1cccc(NC(=O)c2c(NC(=O)c3ccccc3)sc3c2CCC3)c1,80%
2,CN(C(=O)CSc1nc(C2CCCC2)nc2c1c(=O)n(C)c(=O)n2C)c1ccccc1,128%
3,COc1ccc(NC(=O)c2cc3c(s2)-c2c(C)cccc2OC3)c(OC)c1,78%
4,COc1ccc(CNC(=O)CCc2c(C)nn(-c3ccc(N4CCCCC4)nn3)c2C)c(OC)c1,64%
5,COc1ccccc1NC(=O)CN(c1ccc(C(C)C)cc1)S(=O)(=O)c1c(C)noc1C,88%
6,Cc1cccc(NC(=O)c2ccccc2)n1,107%
7,Cc1csc2nc(COC(=O)c3ccccc3NC(=O)c3ccc(F)cc3)cc(=O)n12,14% (active)
8,CC1(C)OC(c2ccccc2)CC1=O (stereo not drawn),98%
9,Cc1ccc(C)c(N2CCN(c3cc(C)nc4c(-c5ccc(Cl)cc5)c(C)nn34)CC2)c1,96%
10,CC1=C(C(=O)Nc2ccccc2)C(c2ccc(O)cc2)n2nc(-c3ccc(Cl)cc3)nc2N1 (stereo not drawn),82%
11,O=C(Nc1cc(Cl)ccc1Cl)c1cc(S(=O)(=O)NCCc2ccccc2)ccc1F,133%
12,Cc1ccc(C)c(NC(=O)N2CCN(C(=O)c3nsc4ccccc34)CC2)c1,69%
13,Nc1ccc2c(c1)ncn2CCO,115%
14,COc1ccc(-c2cc(C(F)(F)F)nc(SCC(=O)NCCc3ccc(OC)c(OC)c3)n2)cc1,70%
15,CSc1cccc(-n2nnc(-c3nsc(NC(=O)c4cccs4)n3)c2C)c1,80%
16,Cc1nn(C(C)(C)C)c(OC(=O)c2c(F)cccc2F)c1Sc1ccccc1,117%
17,Cc1ccc(Sc2c(C)nn(C(C)(C)C)c2OC(=O)C(C)(C)C)cc1,-8% (active)
18,O=C1CC(c2ccc3c(c2)OCO3)CC2=C1C(c1ccncc1)Nc1ccccc1N2 (stereo not drawn),81%
19,COc1ccc(C)cc1NC(=O)Nc1cccc(OCc2cc(=O)n3ccc(C)cc3n2)c1,73%
20,Cn1c(-c2ccc(NC(=O)c3ccccc3)cc2)n[nH]c1=S,113%
21,CCOc1ccccc1C(=O)Nc1cc(-c2nc3cccnc3s2)ccc1C,67%

row,Structure (SMILES),survival
1,CN(C)CCNC(=O)Cc1ccc(NC(=O)N2CCCCc3ccccc32)cc1,75%
2,CCOc1ccc(CN2C(=O)c3ccccc3Sc3ccc(C(=O)NC)cc32)cc1,78%
3,C=CCc1ccccc1OCc1nc2ccccc2n1CC,76%
4,C#CCNc1c2c(nc3nnnn13)CCCC2,104%
5,COc1cc(NC(=O)N2CCN(c3cc(-c4noc(C)n4)ccc3C)CC2)cc(OC)c1OC,14% (active)
6,Cc1ccc(CCNC(=O)C2CCCN(Cc3nc(-c4cccc(Cl)c4)oc3C)C2)cc1 (stereo not drawn),9% (active)
7,Cc1ccc(CNC(=O)CSc2nc3ccsc3c(=O)n2-c2ccc(Br)cc2)cc1,14% (active)
8,CCc1ccc(C2c3c(-c4cc(C)ccc4O)n[nH]c3C(=O)N2Cc2cccnc2)cc1 (stereo not drawn),74%
9,COc1ccc(N2C(=O)CSC23C(=O)N(Cc2ccc(C)cc2)c2ccccc23)cc1Cl (stereo not drawn),135%
10,O=C(Nc1ccc(OC(F)(F)F)cc1)NC1COc2ccccc2C1 (stereo not drawn),-3% (active)
11,Cc1nc(Nc2ccc(Cl)cc2)cc(-c2ccccc2)n1,-2% (active)
12,Cc1ccc(Nc2c3c(nc4nc(-c5cccs5)nn24)CCCC3)cc1F,-3% (active)
13,COCCCNc1nc2c(c(=O)n(Cc3ccc(F)cc3)c(=O)n2C)n1C,130%
14,COC(=O)c1sccc1S(=O)(=O)N(CC(=O)NCc1ccc(F)cc1)c1ccc(C)c(C)c1,76%
15,CCOC(=O)c1cnc2ccc(OCC)cc2c1NCCc1ccc(OC)c(OC)c1,133%
16,COc1cc2c(cc1OC)C(COc1ccccc1OC)N(C(=O)c1ccccc1OC)CC2 (stereo not drawn),73%
17,CC(C)OCCCNC(=O)c1ccc(Cn2c(=O)c3cccn3c3cccnc32)cc1,111%
18,COc1ccccc1NC(=O)c1c(NC(=O)Cc2ccccc2)sc2c1CCC(C(C)(C)C)C2 (stereo not drawn),102%
19,Cc1ccc(CCNC(=O)c2cc3c(=O)oc4ccccc4c3s2)cc1,73%
20,Cc1nc(N2CCOCC2)c2c(C(=O)Nc3cccc(C(F)(F)F)c3)c(C)oc2n1,78%
21,CCCS(=O)(=O)NCCc1sc2nc(-c3ccc(Cl)cc3)nn2c1C,81%
